# PubChem BioAssay (EPA / NIEHS)
# Some structures have more than one record in an assay (separate samples or runs), and their calls can disagree. Activity calls are given as the source filed them. How the source made its calls: active means hit-call score of the fitted dose curve at least 0.9, where 1 is the maximum; inactive means score below 0.9.
# Test: CCTE_Mundy_HCI_hNP1_Casp3_7: CCTE's Caspase-Glo 3/7 Assay in human neuroprogenitor cells for Apoptosis, Mundy Lab (AID 2284240)
# Experimental: CCTE_Mundy_HCI_hNP1_Casp3_7 is a multiplexed, cell-based-readout assay that uses neural stem cells derived from a neuroepithelial cell lineage of WA09 embryonic cells with measurements taken at […] after chemical dosing in a microplate: 96-well plate.CCTE_Mundy_HCI_hNP1_Casp3_7 is one component of the CCTE_Mundy_HCI_hNP1_Casp3_7 assay. It measures apoptosis related to caspase activation using Luminescent Reporter.Data from the assay component CCTE_Mundy_HCI_hNP1_Casp3_7 was analyzed at the endpoint CCTE_Mundy_HCI_hNP1_Casp3_7_gain in the positive analysis fitting direction relative to DMSO as the negative control and baseline of activity. Using a type of viability reporter, gain -of-signal activity can be used to understand viability effects.
# Human neural progenitor cells (hNP1) were obtained as cryopreserved cells from ArunA Biomedical, Athens Georgia. Cells are plated on pre-coated poly-L-ornithine/laminin clear bottom and opaque 96 well plates (day 0). Plates are placed in a 37 °C, 5% CO2 incubator for 40 to 44 hours at which time plates are removed from the incubator and 10 uL of a freshly made chemical solution is added to each well. Apoptosis was measured based on detection of activated caspase-3/7 using the Caspase-Glo 3/7 assay kit (Promega). Twenty-four hours after chemical treatment, 50ul of Caspase-Glo 3/7 assay buffer was added to each well and the plate incubated for 30min at room temperature. Luminescence was then recorded in each well using a FLUOstar Optima plate reader.
SMILES,outcome,AC50
COP(=O)(OC)OC=C(Cl)Cl,inactive,–
O=[N+]([O-])/N=C1\NCCN1Cc1ccc(Cl)nc1,inactive,–
CC(C)N(C(=O)COc1nnc(C(F)(F)F)s1)c1ccc(F)cc1,inactive,–
CC1(c2ccc(Oc3ccccc3)cc2)OC(=O)N(Nc2ccccc2)C1=O (centres undefined),inactive,–
O=S1OCC2C(CO1)C1(Cl)C(Cl)=C(Cl)C2(Cl)C1(Cl)Cl (centres undefined),–,19.4 µM (active)
O=C(O)COc1ccc(Cl)cc1Cl,inactive,–
COP(=S)(OC)Oc1ccc([N+](=O)[O-])cc1,inactive,–
CCC(C)(C)C(=O)OC1=C(c2ccc(Cl)cc2Cl)C(=O)OC12CCCCC2,inactive,–
O=S(=O)(O)C(F)(F)C(F)(F)C(F)(F)C(F)(F)C(F)(F)C(F)(F)C(F)(F)C(F)(F)F,inactive,–
O=C(O)C(F)(F)C(F)(F)C(F)(F)C(F)(F)C(F)(F)C(F)(F)C(F)(F)F,inactive,–
CC[C@H](C)[C@H]1O[C@]2(C=C[C@@H]1C)C[C@@H]1C[C@@H](C/C=C(\C)[C@@H](O[C@H]3C[C@H](OC)[C@@H](O[C@H]4C[C@H](OC)[C@@H](O)[C@H](C)O4)[C@H](C)O3)[C@@H](C)/C=C/C=C3\CO[C@@H]4[C@H](O)C(C)=C[C@@H](C(=O)O1)[C@]34O)O2 (tested in a mixture with another compound),–,3.64 µM (active)
CNC(=O)CSP(=S)(OC)OC,inactive,–
CC1(C)C(C=C(Cl)Cl)C1C(=O)OC(C#N)c1ccc(F)c(Oc2ccccc2)c1 (centres undefined),inactive,31.3 µM (active)
